TGFb SMAD3 inh = qHTS for Inhibitors of TGF-b | 410,000 tested, 1.2% active | Potency, µM (highest dose often 46.1 µM), without a hit: top-dose activity, negative = inhibition, hits mostly inhibitors | HepG2 CAGA-GFP TGF-b/SMAD3 reporter, GFP fluorescence, 18 h; TGF-beta stimulated, 500 pg/mL final | AID 588855, 2011; note: % is set by controls: 0 for no effect and ±100 for the full control effect; nearly all actives have a fitted effect of over 65% in size
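Inhibition was scored as loss of TGF-beta-induced (500 pg/mL final, 18 hours, 37 degrees C) GFP in HEPG2 cells carrying a CAGA-GFP reporter, in DMEM with 1% FBS. Well GFP was summed per cell; Activity was normalised to unstimulated and stimulated DMSO wells, then concentration-response fitting.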
12-LOX inh = Primary qHTS assay for inhibitors of human arachidonate 12S-lipoxygenase (ALOX12): Round 2; AID 1671190, 2021; 580,000 tested, 1.1% active; purified 12hLO, xylenol orange hydroperoxide absorbance; Potency, µM (doses to about 108 µM), without a hit: at the top dose activity change, negative = inhibition, most hits filed as inhibitors; note: % is set by controls: 0 for no effect and ±100 for the full control effect
Target sequence (P18054 whole entry, looked up): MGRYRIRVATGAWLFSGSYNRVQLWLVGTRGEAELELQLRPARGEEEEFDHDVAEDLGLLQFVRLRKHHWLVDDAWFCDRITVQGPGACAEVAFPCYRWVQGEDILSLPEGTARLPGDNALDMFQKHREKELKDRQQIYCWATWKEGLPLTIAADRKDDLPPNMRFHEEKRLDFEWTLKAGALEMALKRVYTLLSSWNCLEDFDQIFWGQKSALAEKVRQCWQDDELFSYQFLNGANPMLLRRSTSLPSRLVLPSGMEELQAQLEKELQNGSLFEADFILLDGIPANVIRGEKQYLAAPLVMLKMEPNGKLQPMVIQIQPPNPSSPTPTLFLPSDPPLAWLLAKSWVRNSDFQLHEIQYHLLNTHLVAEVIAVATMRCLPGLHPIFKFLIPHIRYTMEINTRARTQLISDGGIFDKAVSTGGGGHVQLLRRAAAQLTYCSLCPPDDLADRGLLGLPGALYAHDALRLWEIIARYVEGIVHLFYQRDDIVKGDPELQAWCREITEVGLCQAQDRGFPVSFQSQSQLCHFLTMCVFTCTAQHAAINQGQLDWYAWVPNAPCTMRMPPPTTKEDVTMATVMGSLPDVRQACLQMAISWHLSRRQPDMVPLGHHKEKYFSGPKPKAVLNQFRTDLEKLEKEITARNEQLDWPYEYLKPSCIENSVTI
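Hydroperoxide product was detected by ferrous iron/xylenol orange as the 573 to 405 nm absorbance ratio. Arachidonic acid at 40 uM (final) was turned over for 30 min at room temperature by 150 nM human 12hLO, pH 7.0 Hepes buffer, after 15 min compound preincubation.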
ATXN2 expr inh = Primary qHTS for Inhibitors of ATXN expression | HEK-293 ATXN2-luciferase reporter, luminescence, 24 h | Potency, µM (highest dose often 57 µM), inactives show at the top dose activity change, negative = inhibition, usual class: inhibitors | 360,000 tested, 0.72% active; note: % is set by controls: 0 for no effect and ±100 for the full control effect; nearly all actives have a fitted effect of over 55% in size
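qHTS (up to 57 uM final) was run with 24 h compound exposure of reporter cells at 37 °C. Each well was multiplexed: SteadyGlo luminescence measured ATXN2-luciferase expression after a fluorogenic Gly-Phe-AFC viability readout (25 uM final).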
ATXN viability = Viability Counterscreen for Primary qHTS for Inhibitors of ATXN expression. 400,000 tested, 0.49% active. Potency, µM (titrated, usually from 56.7 µM), usual class: cytotoxic. AID 651635, 2014. S2 cells (HEK-293 line with an ATXN2-luciferase reporter) viability, CellTiter-Fluor protease fluorescence, 24 h; note: nearly all actives have a fitted effect of over 40% in size
HepG2 viability = qHTS for Inhibitors of TGF-b: Cytotox Counterscreen; AID 588856, 2011; 410,000 tested, 0.76% active; Potency, µM (top dose mostly 46.1 µM), without a hit: at the top dose activity change, negative = cytotoxicity, most hits filed as cytotoxic; HepG2 CAGA-GFP viability, ATP luminescence, 18 h
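CellTiter-Glo luminescence gave cytotoxicity after 18 hours at 37 degrees C. The cells were HepG2 CAGA-GFP in 1% FBS DMEM, stimulated with 500 pg/mL TGF-beta after compound addition. %Activity was normalised to no-cell wells (complete cell-killing) and DMSO (no toxicity), and curves were fitted and classified.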
* hit, by the source's call; i = inactive; ? = inconclusive; . = no result shown; ! = not active in a repeat; [ ] = dose if it differs, or a comment. Compounds with a hit are over-represented: about 2.7% of the library has one in this group of screens. Calls come from the whole dose curve; as a rule, active = well fitted curve in the direction sought with a large enough effect; inconclusive = small, poorly fitted or top-dose-only effect, or another doubt; inactive = no such curve, though single readings can be large; an effect the other way counts as inactive or inconclusive. Potency is the fitted concentration of half-maximal effect.

SMILES	TGFb SMAD3 inh	12-LOX inh	ATXN2 expr inh	ATXN viability	HepG2 viability
Cc1nc(N2CCN(C(=O)c3ccoc3)CC2)cc(C(F)(F)F)n1	.	10.4%	.	.	.
O=C(Nc1ccnn1C1CCN(Cc2ccc(-c3ccco3)cc2)CC1)C1CC1	.	11.2µM*	.	.	.
NC(N)=Nc1nc(-c2ccccc2)c2cc(F)ccc2n1	?	-14.1%	?	5.62µM*	-78.8%
COC(=O)CCN(Cc1cccc(C)c1)CC(C)C	.	-1.1%	.	.	.
CC1(C)C2CC=C(/C=N/NC(=S)NCCc3ccccc3)C1C2 (stereo not given)	?	44.7µM*	-11.0%	.	12.0%
Nc1cc(N)nc(SCC(=O)Nc2ccc3c(c2)OCO3)n1	-1.4%	0.6%	-5.5%	i	-26.7%
Cc1ccc(S(=O)(=O)/N=C2/NC(=O)/C(=C\c3ccccc3)S2)cc1	?	39.8µM*	1.7%	i	-37.5%
O=C(CC1(O)C(=O)Nc2cc(Cl)cc(Cl)c21)c1ccncc1 (stereo not given)	?	4.8%	?	25.1µM*	-105.9%
CNC[C@@H](CC1CCCCC1)NC[C@H](CC(C)C)NCCc1cccc(C(F)(F)F)c1	?	-29.3%	14.1µM*	.	10µM*
CCCN1C(=O)CCc2cc(NS(=O)(=O)CC)ccc21	.	-1.4%	.	.	.
CCOC(=O)c1sc(-c2ccc(Cl)cc2)cc1NC(=O)CN1CCCC1	.	6.9%	.	.	.
O=C(O)c1cc(S(=O)(=O)N2CCN(S(=O)(=O)c3ccccc3)CC2)ccc1Cl	-7.7%	-21.4%	8.0%	i	4.2%
COc1ccc2c3c(ccc2c1)C(=O)/C(=C/O)CC3	?	25.1µM*	-33.3%	i	-2.0%
NC(N)=N/N=C/c1ccccc1	11.4%	?	-24.1%	?	10.8%
CN=c1scc(-c2ccccc2)n1/N=C/c1ccsc1	.	1.6%	.	.	.
COc1ccc(NC(=O)Nc2nc(C(N)Cc3ccc(C(F)(F)F)cc3)cs2)cc1 (stereo not given)	11.2µM*	?	?	i	10µM*
COc1cc2nc(SCc3ccc(C(F)(F)F)cc3)n(Cc3cccs3)c(=N)c2cc1OC	-1.9%	-15.1%	.	.	2.0%
CCCC(=O)Nc1c(S(=O)(=O)c2ccc(F)cc2)c(C)c(C)n1CC(C)C	.	21.0%	.	.	.
O=c1cc(-c2ccccc2)oc2cc(OCc3ccccc3)cc(O)c12	4.2%	8.8%	-26.8%	i	-1.9%
COc1cccc(Nc2nc3ccccc3nc2NS(=O)(=O)c2cccc3nsnc23)c1	.	-15.0%	.	.	.
CC(=O)NC(C)C(=O)NC(C)c1ccc(Cl)cc1 (stereo not given)	.	8.2%	.	.	.
Cc1ccc(C(=O)n2c(N)nc3ccccc32)cc1	-7.7%	-24.6%	2.82µM*	i	-37.1%
O=C(NOC[C@H](O)CO)c1ccc(F)c(F)c1Nc1ccc(I)cc1F	.	-20.5%[57.4 µM]	?	?	.
O=C(NCCCN1CCc2ccccc2C1)c1ccccc1C(F)(F)F	.	-16.7%	.	.	.
CC(=O)C1=C(O)C(CSCc2ccccc2)N(C)C1=O (stereo not given)	2.2%	10µM*	0.5%	i	24.3%
SMILES	TGFb SMAD3 inh	12-LOX inh	ATXN2 expr inh	ATXN viability	HepG2 viability
Cc1cc(C)cc(NC(=O)CS(=O)(=O)Cc2nc(-c3ccccc3C)oc2C)c1	.	11.1%	.	.	.
CCCCn1c(=O)[nH]c(=O)c2c1nc(CSc1nnnn1CC(C)C)n2CC	.	-13.0%	.	.	.
COc1cc(OC)cc(-c2cc3ncccc3cn2)c1	-8.9%	31.6µM*	14.6%	i	-28.6%
COc1ccccc1[C@H]1C(c2cccc(Cl)c2)=NN(c2ccccc2)[C@@H]1CO	12.6µM*	.	?	.	12.6µM*
CC(C)C[C@@H](CO)N(Cc1ccccc1)S(=O)(=O)N(Cc1ccccc1)[C@@H](CO)CC(C)C	10µM*	.	?	?	15.8µM*
CN(C)CCNc1ccc(CO)c2oc3ccc(O)cc3c(=O)c12	?	?	21.2µM*	26.7µM*	-27.2%
Clc1ccccc1Cc1nc(-c2ccc(OC3CCNC3)cc2)no1 (stereo not given)	.	-2.9%	.	.	.
CN1CCN(C(=O)C2(N(C)CCc3ccccc3)Cc3ccccc3C2)CC1	.	23.0%	.	.	.
CC(C)c1ccc(CN(C)CC(=O)NC(N)=O)cc1	.	15.2%	.	.	.
c1ccc(OCc2nnc3sc(-c4ccccc4)nn23)cc1	.	8.91µM*	.	.	.
COC(=O)CNC(=O)C12CC3CC(C1)CC(c1ccccc1)(C3)C2	.	-14.9%	.	.	.
Cc1ccc(Cl)cc1NC(=O)C1CCCCC1	.	47.7%	.	.	.
COc1ccc(/C=C/C(=O)c2cc3c(cc2N)OCO3)cc1	-10.9%	35.5µM*	34.8%	?	-65.6%
COc1ccc(C2=C(C)C(=NCCCN3CCN(c4cc(C)ccc4C)CC3)NS2(=O)=O)cc1	?	?	.	.	10µM*
C=CC[C@@H](CC(=O)N[C@H](CO)Cc1ccccc1)C(=O)N[C@H](COC(=O)[C@H](CC=C)CC(=O)OC(C)(C)C)Cc1c[nH]c2ccccc12	15.8µM*	-2.8%	?	28.2µM*	-37.8%
O=C(NC1CCCCC1)N1Cc2[nH]cnc2C[C@H]1c1nc(-c2cccc([N+](=O)[O-])c2)no1	.	6.31µM*	.	.	.
O=C(Nc1ccn(CCCN2CCN(Cc3cccc4ccccc34)CC2)c(=O)n1)OCc1ccccc1	?	?	28.2µM*	.	-71.2%
Cc1cc(C)cc(-n2ncc3c(OCC(=O)NC4CCS(=O)(=O)C4)ncnc32)c1 (stereo not given)	.	-1.2%	.	.	.
Cc1cn2nc(C(=O)N3CCC(NC(=O)c4ccc[nH]4)CC3)cc2c(=O)[nH]1	.	20.5%	.	.	.
Nc1nc(SCC(=O)Nc2ccc3c(c2)OCO3)n[nH]1	-1.5%	2.9%	8.1%	i	10µM*
COc1ccc(NC(=O)C2Cc3c(-c4ccc5c(c4)OCO5)ccnc3O2)cc1OC (stereo not given)	-5.7%	-6.3%	?	2.51µM*	-38.0%

High-throughput results: PubChem, National Center for Advancing Translational Sciences (NCATS)
